Among the data in PubChem BioAssay are composite z-score and z-score values, retold here.

The nature of assay [1]: anti-His antibody binders, primary screen, artefact control for SMM control protein annotation, biochemical, small-molecule microarray, 635 nm fluorescence (AID 1128).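 Further: score merges feature fluorescence with signal-to-noise for each printed compound spot.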 The conditions noted are these: anti-His Alexa647 antibody binding, higher = more signal.
In assay [2] the test system is Human papillomavirus type 1a E7 protein (residues 1-88). As to the kind of experiment: HPV1a E7 small-molecule binders, primary screen, biochemical, small-molecule microarray, residues 1-88, 635 nm (AID 1129). The conditions noted are these: small-molecule microarray binding, fluorescence 635 nm; higher = more signal.
Assay [3] concerns the target Focal adhesion kinase 1 (Homo sapiens) (UniProt Q05397). As to the kind of experiment: small-molecule microarray binders of FAK, primary screen, biochemical, 635/667 nm fluorescence, BSA, DTT (AID 1130).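 Further: composite of spot emission at 667 nm and signal to noise over triplicate slides.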 The conditions noted are these: PTK2 binding, 635 nm fluorescence, higher = more signal.
Assay [4] relates to Fibrinogen (Alexa647-labelled). Kind of assay: fibrinogen binders on compound microarrays, profiling panel, artefact control for SMM control-protein annotation, biochemical, small-molecule microarray, 635/667 nm fluorescence (AID 1131).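 Further: z-score merges 667 nm fluorescence with per-spot signal-to-noise over triplicate slides.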 The conditions noted are these: fibrinogen-A647 binding fluorescence, higher = more signal.
Assay [5] concerns the target Follistatin (Homo sapiens) (UniProt P19883). As to the kind of experiment: follistatin binders on small-molecule microarrays, primary screen, biochemical, small-molecule microarray, 635/667 nm fluorescence (AID 1132). The conditions noted are these: FST binding, 635 nm fluorescence, higher = more signal.
Assay [6] deals with Fibroblast growth factor 2 (Homo sapiens) (UniProt P09038). Kind of assay: FGF2 binders on small-molecule microarrays, primary screen, biochemical, small-molecule microarray, 635/667 nm fluorescence (AID 1133). The conditions noted are these: small-molecule microarray binding, FGF2, fluorescence 635/667; higher = more signal.
Fibroblast growth factor 2 (Homo sapiens), sequence (P09038 whole entry, looked up): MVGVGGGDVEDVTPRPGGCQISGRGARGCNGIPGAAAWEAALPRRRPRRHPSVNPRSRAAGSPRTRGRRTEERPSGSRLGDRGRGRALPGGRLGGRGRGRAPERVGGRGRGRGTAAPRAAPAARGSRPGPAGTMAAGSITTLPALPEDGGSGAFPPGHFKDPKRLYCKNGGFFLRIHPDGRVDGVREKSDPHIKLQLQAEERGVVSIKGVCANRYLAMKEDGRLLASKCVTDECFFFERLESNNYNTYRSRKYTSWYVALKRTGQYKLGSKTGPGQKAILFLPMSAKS
Assay [7] is described as follows: mitochondrial membrane potential change in A549 cells, profiling panel, cell-based, JC-1 fluorescence, basal, 24 h, 100 nL (AID 1138).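 Further: A549 lung adenocarcinoma cells under basal conditions with no added stimulus; test concentration not given here.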 The conditions noted are these: higher = more signal.
Another assay relates to Lefty1. Kind of assay: Lefty1 binders on small-molecule microarrays, primary screen, biochemical, small-molecule microarray, 635/667 nm fluorescence (AID 1139). The conditions noted are these: small-molecule microarray binding, fluorescence 635/667; higher = more signal.
In assay [8] the test system is wheat germ agglutinin (Triticum aestivum), Alexa647-labelled. As to the kind of experiment: wheat germ agglutinin binders on compound microarrays, profiling panel, artefact control for SMM control-protein annotation, biochemical, small-molecule microarray, 635/667 nm fluorescence (AID 1140).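 Further: score merges 667 nm feature emission with signal to noise over triplicate slides.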 The conditions noted are these: WGA-A647 binding, 635 nm fluorescence, higher = more signal.

For assay [9], the target named is Luciferin 4-monooxygenase (Photinus pyralis) (UniProt P08659). As to the kind of experiment: firefly luciferase enzyme inhibitors, primary screen, biochemical, luminescence, purified enzyme, 2006 set (AID 1141).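 Further: cell-free assay with purified firefly luciferase at 100 ng per well in PBS; test concentration not given here.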 The conditions noted are these: SteadyGlo luminescence, 30 min, higher = more signal, called active from +8 up or from −8 down.
Luciferin 4-monooxygenase (Photinus pyralis), sequence (P08659 whole entry, looked up): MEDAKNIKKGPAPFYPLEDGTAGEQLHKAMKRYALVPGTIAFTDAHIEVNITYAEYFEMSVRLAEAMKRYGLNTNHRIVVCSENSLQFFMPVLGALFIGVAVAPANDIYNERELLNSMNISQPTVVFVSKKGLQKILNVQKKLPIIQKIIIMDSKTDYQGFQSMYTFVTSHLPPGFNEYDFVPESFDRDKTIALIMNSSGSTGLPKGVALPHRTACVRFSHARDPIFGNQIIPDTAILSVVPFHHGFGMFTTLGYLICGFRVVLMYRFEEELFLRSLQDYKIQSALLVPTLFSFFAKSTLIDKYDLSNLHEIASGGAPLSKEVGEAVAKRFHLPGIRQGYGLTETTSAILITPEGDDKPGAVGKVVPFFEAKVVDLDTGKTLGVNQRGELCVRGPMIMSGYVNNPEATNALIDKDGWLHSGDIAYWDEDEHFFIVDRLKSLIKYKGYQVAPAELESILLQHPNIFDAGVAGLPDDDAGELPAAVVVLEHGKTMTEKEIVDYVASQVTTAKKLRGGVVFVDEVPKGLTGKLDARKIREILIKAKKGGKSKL
The subject of assay [10] is Wnt5a (protein binding on small-molecule microarray). As to the kind of experiment: Wnt5a binders on small-molecule microarray, primary screen, biophysical, 635/667 nm fluorescence (AID 1142).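 Further: fluorescence read at 667 nm with signal to noise per printed feature.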 The conditions noted are these: 635 nm fluorescence, higher = more signal.
Assay [11] is described as follows: cell viability in Huh7 cells, primary screen, cytotoxicity control for HCV replication inhibitor project, CellTiter-Glo luminescence, basal, 48 h (AID 1143).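 Further: Huh7 hepatoma cells carrying a hepatitis C replication reporter with no stimulus; test concentration not given here.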 The conditions noted are these: Huh7 HCV replicon, higher = more signal, called active from +8 up or from −8 down.
Assay [12] is described as follows: P. aeruginosa biofilm formation inhibitors, primary screen, PAO1 strain, BacTiter-Glo luminescence, LB-PBS (AID 1144). The conditions noted are these: 12 h, higher = more signal.
Assay [13] is described as follows: CREB reporter modulators without forskolin, primary screen, cell-based, PC12, CRE-LacZ reporter, unstimulated (AID 1145). The conditions noted are these: no forskolin, luminescence, 4.5 h, higher = more signal, called active from +8 up or from −8 down.
The nature of assay [14]: CREB reporter modulators under forskolin, primary screen, cell-based, PC12, CRE-LacZ reporter, forskolin-stimulated (AID 1146).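 Further: PC12 cells with 6xCRE LacZ reporter stimulated by forskolin 10 µM; beta-galactosidase reporter signal reflecting CREB driven transcription.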 The conditions noted are these: luminescence, 4.5 h, higher = more signal, called active from +8 up or from −8 down.
Assay [15] concerns the target Streptavidin (Streptomyces avidinii) (UniProt P22629). Kind of assay: streptavidin binders on small-molecule microarray, primary screen, artefact control for SMM compound annotation, biophysical, 635/667 nm fluorescence (AID 1147).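 Further: signal reflects streptavidin binding to arrayed compounds as a control protein.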 The conditions noted are these: streptavidin binding, higher = more signal.
Assay [16] in a line: small-molecule binders of probe aInhba, primary screen, biochemical, small-molecule microarray, 635/667 nm fluorescence (AID 1148).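 Further: score merges 667nm spot fluorescence with signal-to-noise for antibody binding to printed compounds.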 The conditions noted are these: higher = more signal.
Assay [17] has as its target Torsin-1A (Homo sapiens) (UniProt O14656). Kind of assay: torsin A binders from cell lysate, primary screen, small-molecule microarray, wild-type, 635/667 nm (AID 1149). The conditions noted are these: COS7 hTOR1A-WT lysate, 635 nm fluorescence, higher = more signal.
Assay [18] has the same target. As to the kind of experiment: small-molecule binders of mutant TOR1A in lysate, primary screen, cell lysate, small-molecule microarray, COS7 lysate, 635/667 nm fluorescence (AID 1150).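 Further: score pools 667 nm emission and signal to noise measuring lysate protein binding.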 The conditions noted are these: COS7 hTOR1A mutant lysate, 635 nm fluorescence, higher = more signal.
The subject of assay [19] is Sonic hedgehog protein (Shh). Kind of assay: small-molecule binders of Shh protein, primary screen, biochemical, small-molecule microarray, 635/667 nm fluorescence (AID 1151).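 Further: Shh protein binding to compounds spotted on small-molecule microarray slides; score combines spot fluorescence intensity with signal-to-noise across triplicate slides.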 The conditions noted are these: small-molecule microarray binding, 635 nm fluorescence; higher = more signal.

Active and inactive are the calls of the source. Unless noted, how the calls were made is not given here.

Focal adhesion kinase 1 (Homo sapiens), sequence (Q05397 whole entry, looked up): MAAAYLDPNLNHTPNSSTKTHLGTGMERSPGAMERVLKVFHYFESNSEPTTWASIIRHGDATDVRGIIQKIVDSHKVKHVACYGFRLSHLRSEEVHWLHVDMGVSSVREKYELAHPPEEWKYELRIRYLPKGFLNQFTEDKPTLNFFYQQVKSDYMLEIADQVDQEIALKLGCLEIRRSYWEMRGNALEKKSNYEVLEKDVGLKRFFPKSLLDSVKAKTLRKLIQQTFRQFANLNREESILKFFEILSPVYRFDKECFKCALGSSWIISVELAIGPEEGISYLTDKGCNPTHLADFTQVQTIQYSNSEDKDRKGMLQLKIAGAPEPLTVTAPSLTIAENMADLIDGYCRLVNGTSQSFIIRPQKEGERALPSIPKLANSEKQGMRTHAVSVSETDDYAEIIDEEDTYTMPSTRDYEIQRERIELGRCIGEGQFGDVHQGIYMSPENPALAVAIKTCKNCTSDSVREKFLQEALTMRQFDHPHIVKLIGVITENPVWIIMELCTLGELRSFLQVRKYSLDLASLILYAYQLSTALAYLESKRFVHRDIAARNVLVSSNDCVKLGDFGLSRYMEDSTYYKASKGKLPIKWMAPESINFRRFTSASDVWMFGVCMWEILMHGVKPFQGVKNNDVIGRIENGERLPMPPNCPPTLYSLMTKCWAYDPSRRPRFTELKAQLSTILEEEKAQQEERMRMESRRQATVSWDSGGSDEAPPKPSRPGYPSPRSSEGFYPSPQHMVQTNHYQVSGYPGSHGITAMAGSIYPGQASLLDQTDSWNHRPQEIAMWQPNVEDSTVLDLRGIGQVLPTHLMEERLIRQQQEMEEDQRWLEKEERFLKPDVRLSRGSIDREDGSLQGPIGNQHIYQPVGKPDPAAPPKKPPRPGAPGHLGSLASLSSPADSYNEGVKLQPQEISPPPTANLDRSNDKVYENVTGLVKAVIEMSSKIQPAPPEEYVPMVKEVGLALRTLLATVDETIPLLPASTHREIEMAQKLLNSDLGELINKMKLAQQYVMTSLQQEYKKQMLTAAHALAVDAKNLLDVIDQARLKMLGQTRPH
Follistatin (Homo sapiens), sequence (P19883 whole entry, looked up): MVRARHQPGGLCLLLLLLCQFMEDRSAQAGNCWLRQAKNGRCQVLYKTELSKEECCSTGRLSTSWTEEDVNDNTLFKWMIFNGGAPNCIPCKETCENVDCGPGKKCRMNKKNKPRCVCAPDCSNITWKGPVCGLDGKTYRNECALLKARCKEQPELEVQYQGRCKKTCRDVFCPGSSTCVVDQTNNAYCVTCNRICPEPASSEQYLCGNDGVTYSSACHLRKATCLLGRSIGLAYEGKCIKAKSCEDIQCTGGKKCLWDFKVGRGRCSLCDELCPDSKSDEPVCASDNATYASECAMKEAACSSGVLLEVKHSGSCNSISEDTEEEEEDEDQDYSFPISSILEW
Torsin-1A (Homo sapiens), sequence (O14656 whole entry, looked up): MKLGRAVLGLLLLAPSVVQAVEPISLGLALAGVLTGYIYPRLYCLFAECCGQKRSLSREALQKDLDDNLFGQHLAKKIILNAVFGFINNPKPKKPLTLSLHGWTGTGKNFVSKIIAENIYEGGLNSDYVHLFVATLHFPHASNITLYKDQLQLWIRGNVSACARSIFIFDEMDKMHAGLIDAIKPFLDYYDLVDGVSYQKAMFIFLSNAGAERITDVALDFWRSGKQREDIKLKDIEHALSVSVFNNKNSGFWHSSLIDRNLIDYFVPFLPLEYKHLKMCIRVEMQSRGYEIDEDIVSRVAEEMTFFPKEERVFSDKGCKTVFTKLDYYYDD
Streptavidin (Streptomyces avidinii), sequence (P22629 whole entry, looked up): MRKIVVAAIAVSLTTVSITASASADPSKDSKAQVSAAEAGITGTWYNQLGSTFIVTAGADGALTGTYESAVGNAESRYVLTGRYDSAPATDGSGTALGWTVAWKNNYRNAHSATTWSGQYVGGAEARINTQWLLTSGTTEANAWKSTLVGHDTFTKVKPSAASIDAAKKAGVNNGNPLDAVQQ

Take `N#Cc1ccc(NN2C(C(O)c3c(F)cccc3Cl)C=CC3C(=O)N(c4ccccc4)C(=O)C32)cc1` (stereo not given): the composite z-score in assay [1] worked out at 2.29; in assay [2], 1.21; in [3], 0.377; in [4], 0.973; in assay [5], 1.23; in assay [6] it was 0.407. Further, the composite z-score in the assay on Lefty1 was -0.0219; in [8] it was 0.997; in [10], 0.607; in [15], 1.35; in assay [16] it was 0.419; in the assay with Torsin-1A (Homo sapiens) [17], 0.513. Moreover, the composite z-score stood at 1.35 with Torsin-1A (Homo sapiens) [18] and 0.585 in [19]. In addition, the z-score was -0.36 in assay [7]; -0.671 (inactive) in assay [9]; 0.17 (inactive) in assay [11]; -1.11 (inactive) in assay [12]; 0.622 (inactive) in assay [13]; 0.201 (inactive) in [14].

Consider `COc1ccc(C#Cc2ccc3c(c2)[C@]2(C(=O)N3)[C@H](c3ccccc3OCCO)N3[C@H](c4ccccc4)[C@H](c4ccccc4)OC(=O)[C@H]3[C@@H]2C(=O)O)cc1`, for which the composite z-score was 1.61 in [1]; 1.22 in assay [2]; 0.191 in assay [3]; 0.951 in assay [4]; 0.694 in assay [5]; 0.314 in [6]. Also, the composite z-score stood at 1.15 in the assay on Lefty1; 1.28 in assay [8]; 0.535 in assay [10]; 1.45 in assay [15]; 0.909 in [16]; 0.498 with Torsin-1A (Homo sapiens) [17]. Further, the figures for the composite z-score (with Torsin-1A (Homo sapiens) [18]; in assay [19]) were 0.659 and 2.06, respectively. Besides, the z-score is -2.59 in assay [7]; -3.9 (inactive) in [9]; -4.91 (inactive) in assay [11]; -1.66 (inactive) in assay [12]; -1.16 (inactive) in assay [13]; 4.03 (inactive) in assay [14].

Regarding `C=CC[C@@]1(C(=O)NCc2ccccc2)N=C(c2ccc(OCCCO)cc2)O[C@@H]1c1ccccc1N=[N+]=[N-]`, the composite z-score turned out to be 2.41 in [1]; 1.24 in assay [2]; 0.649 in assay [3]; 0.993 in assay [4]; 1.28 in assay [5]; 0.281 in assay [6]. Further, the composite z-score in the assay on Lefty1 turned out to be 0.11; in [8], 1; in assay [10] it was 0.465; in [15], 1.15; in assay [16], 0.174; in the assay with Torsin-1A (Homo sapiens) [17], 1.23. The composite z-score was 0.762 with Torsin-1A (Homo sapiens) [18] and -0.245 in assay [19]. Moreover, the z-score was 0.444 in assay [7]; -8.72 (active) in [9]; -2.73 (inactive) in [11]; -0.291 (inactive) in assay [12]; 3.85 (inactive) in assay [13]; 0.34 (inactive) in assay [14].

In the case of `COc1ccc(C(O)C2C=CC3C(=O)N(c4ccccc4)C(=O)C3N2Nc2ccccc2F)cc1OCc1ccccc1` (stereo not given), the composite z-score in assay [1] was 0.981; in assay [2] it was 1.22; in assay [3], 1.37; in assay [4], 0.991; in assay [5] it was 0.634; in assay [6] it was -0.179. Besides, the composite z-score with Lefty1 was -0.454; in [8] it was 1.18; in assay [10], 0.353; in assay [15] it was 1.47; in assay [16], 1.14; in the assay with Torsin-1A (Homo sapiens) [17], 0.281. The composite z-score in the assay with Torsin-1A (Homo sapiens) [18] is 0.671; in assay [19] it was -0.876. The z-score was 0.383 in [7]; -0.237 (inactive) in assay [9]; 0.0131 (inactive) in [11]; -0.547 (inactive) in assay [12]; -0.143 (inactive) in assay [13]; -0.269 (inactive) in assay [14].

Consider `CCCC=C(CCC)[C@@H](NC(=O)Oc1ccc(F)cc1)c1ccc(C(=O)OC)cc1`, for which the composite z-score in assay [1] was 0.421; in assay [2] it was 1.15; in assay [3], 0.401; in assay [4], 0.906; in assay [5], 0.746; in [6], -0.161. Further, the composite z-score was -0.186 in the assay with Lefty1; 1.09 in assay [8]; 0.0931 in assay [10]; 1.55 in assay [15]; 0.329 in assay [16]; -0.0302 in the assay with Torsin-1A (Homo sapiens) [17]. The composite z-score was 0.262 in the assay with Torsin-1A (Homo sapiens) [18] and -0.69 in assay [19]. Further, the z-score in assay [7] was 2.89; in assay [9], 0.516 (inactive); in assay [11] it was -3.08 (inactive); in assay [12], -0.135 (inactive); in assay [13], 0.194 (inactive); in assay [14] it was 1.43 (inactive).
